# Screens from PubChem.
# nsP2pro primary = Primary qHTS for inhibitors of NSP2Pro chikungunya virus (CHIKV). 31,000 tested, 1.1% active. Polyprotein P1234 (Chikungunya virus (strain S27-African prototype)), Q8JUX6. AID 1964107, 2024. FRET peptide cleavage, nsP2pro, fluorescence 1 h. Potency, µM (highest dose often 24.9 µM), actives largely listed as inhibitors; calls by dose curve; further: nearly all actives have a fitted effect of over 60% in size
#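 Enzyme 150 nM, substrate 2.5 uM (both final); Tris-HCl 10 mM pH 8.0 + 0.01% Tween 20; cpd up to 25 uM, 7 pts; 15 min preinc., 1 h RT; fluorescence ex 525/em 598.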
# Hits are given with their value; . = inactive; [ ] = remark or other dose. The full list was thinned out, with hits kept by preference.
SMILES,nsP2pro primary
Cc1ccc(-c2cc(C(=O)Nc3ccc(-c4nn[nH]n4)cc3)c3ccccc3n2)cc1C,.
CCc1nc(C(N)=O)c(Nc2ccc(N3CCC(N4CCN(C)CC4)CC3)c(OC)c2)nc1NC1CCOCC1,.
Cc1ccc(CNC(=O)c2nc(SCc3ccc(F)cc3)ncc2Cl)cc1,.
CC1COC2=C1C(=O)C(=O)c1c2ccc2c1CCCC2(C)C (stereo unspecified),11.2µM
O=C(Nc1ccc(F)c(F)c1)Nc1nnc(-c2ccncc2)s1,.
CC1=C(C(=O)O)/C(=C\CO[C@@H]2O[C@H](CO)[C@@H](O)[C@H](O)[C@H]2O)C(OC(=O)/C=C/c2ccc(O)cc2)C1 (stereo partly specified),.
CC(C)Sc1ncc(Cl)c(C(=O)Nc2ccc(S(=O)(=O)N(C)c3ccccc3)cc2)n1,.
COc1ccc(C(=O)n2nc(-c3ccco3)nc2NCc2cccs2)cc1OC,12.6µM
CC(C)=CCC[C@](C)(O[C@@H]1O[C@H](CO[C@@H]2O[C@@H](CO)[C@H](O)[C@H]2O)[C@@H](O)[C@H](O)[C@H]1O)[C@H]1CC[C@]2(C)[C@@H]1[C@H](O)C[C@@H]1[C@@]3(C)CC[C@H](O[C@@H]4O[C@H](CO)[C@@H](O)[C@H](O)[C@H]4O[C@@H]4O[C@H](CO)[C@@H](O)[C@H](O)[C@H]4O)C(C)(C)[C@@H]3CC[C@]12C,.
FC(F)(F)c1cccc(-c2nc(NCc3ccc(-c4cccnc4)cc3)c3ccccc3n2)c1,.
C/C(=C1\CCOC(=O)S1)N(C=O)Cc1cnc(C)nc1N,.
C[C@@H](Oc1cc(-n2cnc3ccc(OC4CCN(C)CC4)cc32)sc1C(N)=O)c1ccccc1C(F)(F)F,.
COC(=O)C1CCc2sc(NC(=O)Cc3ccccc3)c(C(=O)Nc3ccc(Cl)cc3)c21 (stereo unspecified),.
C=C(C)[C@@H]1CC[C@]2(C(=O)O)CC[C@]3(C)[C@H](CC[C@@H]4[C@@]5(C)CC[C@H](OC(=O)CC(C)(C)C(=O)O)C(C)(C)[C@@H]5CC[C@]43C)[C@@H]12,.
CC(C)(C)NC(=O)N[C@H](C(=O)N1C[C@H]2[C@@H]([C@H]1C(=O)NC(CC1CCC1)C(=O)C(N)=O)C2(C)C)C(C)(C)C (stereo partly specified),.
COCCn1c(C)cnc1CCNS(=O)(=O)c1cc(OC)ccc1OC,.
CCc1ccc(NCc2cc3cc(OC)c(OC)cc3n(CC(=O)Nc3cc(C)ccc3C)c2=O)cc1,10µM
O=C(C1CCOCC1)N1CCC(c2nc(C3CCOCC3)no2)CC1,.
[2H]C([2H])([2H])C(CCC[C@@H](C)[C@H]1CC[C@H]2/C(=C/C=C3\C[C@@H](O)C[C@H](O)C3=C)CCC[C@]12C)C([2H])([2H])[2H],.
O=C(O)Cc1cccn1-c1cccc(Cl)c1,.
OC[C@H]1O[C@@H](OC[C@H]2O[C@@H](O[C@@H]3[C@@H](O)[C@H](O)O[C@H](CO)[C@H]3O)[C@H](O)[C@@H](O[C@@H]3O[C@H](CO)[C@@H](O)[C@H](O)[C@H]3O)[C@@H]2O)[C@H](O)[C@@H](O)[C@@H]1O,.
O=C(c1ccc(F)cc1)N1CCC(N2CCCCCC2=O)CC1,.
O=C(Nc1ccccc1F)C1CCCN(Cc2cccc(-c3cccs3)c2)C1 (stereo unspecified),.
CCOc1ccc(Cc2cc([C@@]34OC[C@@](CO)(O3)[C@@H](O)[C@H](O)[C@H]4O)ccc2Cl)cc1,.
Cc1nnc2ccc(N3CCC(NC(=O)C(C)C)CC3)nn12,.
SMILES,nsP2pro primary
C=C(C)[C@@H]1CCC2=CC(=O)C[C@@H](C)[C@]2(C)C1,.
CCCCCCO[C@@H](C)c1cccc(-c2csc(NC(=O)c3cc(Cl)c(/C=C(\C)C(=O)O)c(Cl)c3)n2)c1OC,.
CC(C)c1nn2c(=O)cc(COC(=O)c3ccco3)nc2s1,12.6µM
COc1ccc(NC(=O)c2nc(S(=O)(=O)Cc3ccc(C)cc3)ncc2Cl)cc1,.
CN(C)C(=O)N1CCN(C2CCNCC2)C(=O)C1,12.6µM
C=C[C@@]12COC(=O)C(=C)C1[C@@H](O)[C@H](C(=C)C(=O)OC)[C@@H](OC(=O)C(=C)CO)C2 (stereo partly specified),.
Cc1cccc(N2CCN(C(=S)Nc3cc(C)ccn3)CC2)c1,.
COc1ccccc1-c1cc([C@H]2CN3CC[C@H]2C[C@@H]3COC(=O)NC2CCCCC2)nc(C)n1,10µM
COC(=O)C12CCC(C)C(C)C1C1=CCC3C4(C)CCC(OC(C)=O)C(C)(C)C4CCC3(C)C1(C)CC2 (stereo unspecified),.
COCCNC(=O)C1CCC(=O)N1C1CCNCC1 (stereo unspecified),.
OCCN1CCN(CCCN2c3ccccc3Sc3ccc(C(F)(F)F)cc32)CC1,.
Cc1cc(C)nc(NC(=S)N2CCN(c3cccc([N+](=O)[O-])c3)CC2)c1,.
C=C1C(=O)OC2/C=C(\CO)CC/C=C(\C=O)C(O)C(OC(=O)C(C)CC)C12 (stereo unspecified),.
O=C(C1CCCC1)N1CCC2(CC1)CC(c1ccccc1)=NO2,.
N#Cc1ccc(-c2ccc(CNc3ccc(N4CCOCC4)cc3)o2)cc1,.
CC(=C(CCOC(=O)C(C)C)SSC(CCOC(=O)C(C)C)=C(C)N(C=O)Cc1cnc(C)nc1N)N(C=O)Cc1cnc(C)nc1N,11.1µM
O=C(NCc1ccc(Cl)cc1)c1c[nH]c2ncccc12,.
COC(=O)CCSC/C=C(\C)CCn1cc(CCc2ccc(-c3ccccc3)cc2)nn1,.
O=C1NC2(CN(C(=O)c3ccccc3)C2)Oc2ccccc21,.
Cc1ccc(CNC(=O)c2nc(SCc3ccc(C)cc3)ncc2Cl)cc1,.
Cc1cnc(-c2ccccc2C(C)C)nc1N(C)Cc1ccc(-c2cccnc2)cc1,.
CCOC(=O)N1CCc2c(sc(NCc3cccs3)c2C(=O)Nc2cc(OC)ccc2OC)C1,11.2µM
CCOc1ccc(CCNC(=O)c2cc3sccc3n2Cc2ccccn2)cc1OCC,.
Cc1cc(C)nc(NC(=S)N2CCN(c3ncc(Cl)cc3Cl)CC2)c1,.
O=C(Nc1ccccc1)NC1CCCN(c2ccc3nnc(-c4ccccc4)n3n2)C1 (stereo unspecified),.
SMILES,nsP2pro primary
CN1CCCC2(C1)CN(C)c1ccc(C(=O)NCC3CCCCC3)cc12 (stereo unspecified),.
O=C(O)c1cccc(-c2noc(-c3cccc(C(F)(F)F)c3)n2)c1,.
CC(=O)OC1CCC2(C)C(CCC3(C)C2CC=C2C4C(C)C(C)CCC4(C)CCC23C)C1(C)C(=O)O (stereo unspecified),1.2µM
Cc1cccc(NC(=O)CSc2nc3ccccc3nc2N2CCC(C)CC2)c1,.
COC(=O)[C@H](Cc1ccc(OC)cc1)NC(=O)[C@H]1CN(S(=O)(=O)c2ccccc2)CCN1S(=O)(=O)c1ccccc1,.
O=C1COc2ccc(N3CCOCC3)nc2CN1Cc1ccc(F)cc1,11.2µM
CC(=O)N1CCN(c2ccc(NCc3ccc(-c4ccc(Br)cc4)o3)cc2)CC1,.
CC(=O)O[C@@H]1CC[C@@]2(C)C(CC[C@]3(C)C2[C@H](O)C=C2[C@H]4[C@@H](C)[C@H](C)CC[C@]4(C)CC[C@]23C)[C@@]1(C)C(=O)O (stereo partly specified),.
CCC1C(=O)NCCN1Cc1cn(-c2cccc(F)c2)nc1-c1ccc(C)o1 (stereo unspecified),11.2µM
CCN(CC)C(=O)[C@@H]1CCC[C@@H](NC(=O)c2ccc(Cl)cc2)CN(C)C(=O)C1,.
COc1ccc(CN2CCCC3(C2)CN(C)C(=O)O3)cc1C(=O)O (stereo unspecified),.
COc1ccc2sc(NC(c3ccc(OC(F)F)cc3)c3ccc4cccnc4c3O)nc2c1 (stereo unspecified),.
CC(=O)O[C@@H]1[C@@H](CO)O[C@@](CO)(O[C@H]2O[C@H](COC(=O)/C=C/c3ccccc3)[C@@H](O)[C@H](O)[C@H]2O)[C@H]1O,.
NC(=O)N/N=C/c1ccc([N+](=O)[O-])o1,.
Cc1ncc(CO)c(C=O)c1O,.
